Most compounds without a hit are left out; they make up all but 2.2% or so of the library.
TMEM16A act: activators or potentiators of mouse TMEM16A chloride channel. HEK293 TMEM16A/YFP-H148Q/I152L, iodide quench fluorescence; stronger effect = lower value. B-score at 10 µM. 340,000 tested, 0.3% active. AID 623877;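 active means fluorescence-ratio B-score plate-corrected deviation score at least 3 library SD below zero, with starting fluorescence score within 5 deviations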;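 further: channel opened by trigger with iodide after compound preincubation; score built on the fluorescence ratio of max minus min over baseline; more negative score means more quench and so TMEM16A activation or potentiation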
GRK2 inh: inhibitors of human GRK2 displacing RNA aptamer. P25098. bead flow cytometry, FAM-aptamer displacement from GRK2. inhibition of aptamer binding, % at 10 µM. 330,000 tested, 0.59% active;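 active means inhibition of aptamer binding above 40%, roughly 3 SD of noise, on plates passing a quality check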;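 further: median bead fluorescence of bound FAM aptamer so fluorescent compounds give negative values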
Target sequence (P25098 whole entry, looked up): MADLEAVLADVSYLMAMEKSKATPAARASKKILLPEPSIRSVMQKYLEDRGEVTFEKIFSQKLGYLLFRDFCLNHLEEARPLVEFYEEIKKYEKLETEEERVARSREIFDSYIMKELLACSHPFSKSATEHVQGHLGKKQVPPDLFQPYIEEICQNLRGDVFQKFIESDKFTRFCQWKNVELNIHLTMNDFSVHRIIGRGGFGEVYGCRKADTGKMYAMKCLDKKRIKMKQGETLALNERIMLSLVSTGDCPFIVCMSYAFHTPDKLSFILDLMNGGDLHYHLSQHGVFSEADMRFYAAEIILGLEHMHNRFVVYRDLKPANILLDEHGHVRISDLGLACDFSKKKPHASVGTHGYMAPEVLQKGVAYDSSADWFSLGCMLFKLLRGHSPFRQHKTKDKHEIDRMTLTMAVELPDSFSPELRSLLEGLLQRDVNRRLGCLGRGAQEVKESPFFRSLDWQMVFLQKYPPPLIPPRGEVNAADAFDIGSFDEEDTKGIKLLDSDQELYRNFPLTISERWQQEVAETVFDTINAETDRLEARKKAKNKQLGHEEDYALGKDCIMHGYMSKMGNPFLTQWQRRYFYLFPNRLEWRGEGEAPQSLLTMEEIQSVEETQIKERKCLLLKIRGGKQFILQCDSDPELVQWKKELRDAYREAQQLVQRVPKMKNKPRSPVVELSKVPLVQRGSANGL
NOD2 RIPK2 PPI: NOD2-RIPK2 protein interaction inhibition. O43353. CHO BLA complementation NOD2-RIPK2, CCF4 ratio. inhibition, % at 4.98 µM. 360,000 tested, 0.38% active; in the data active means inhibition above about 21%;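 further: 0% = vehicle only and 100% = reference blocker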
ANO1 block: blocks the mouse calcium-activated chloride channel TMEM16A. normalized B-score (activity score, 25-100; higher = stronger inhibition) at 10 µM. Q8BHY3. AID 588511. HEK293 TMEM16A/YFP iodide influx fluorescence, ionomycin. 310,000 tested, 1.2% active;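 active means ratio plate-corrected score three or more library SD toward inhibition, starting fluorescence score within five deviations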;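 further: score derived from kinetic fluorescence span divided by baseline fluorescence per well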
TLR4 MyD88 comp: blocks binding of human TLR4 to MyD88 | O00206+Q99836 | HeLa CL3-4 TLR4/MyD88 BLA complementation, FRET ratio | inhibition, % at 8.4 µM | 200,000 tested, 0.18% active; in the data active means inhibition above about 25%;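 further: 0% = vehicle and 100% = reference inhibitor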
TLR9-MyD88 inh: TLR9-MyD88 interaction inhibition; CHO BLA complementation TLR9-MyD88, CCF4 FRET ratio; 340,000 tested, 0.21% active; Q9NR96+Q99836; inhibition, % at 4.98 µM;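 active means inhibition above the mean over all tested compounds plus 3 SD, cut at about 21% in these data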;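 further: 0% = DMSO only wells and 100% = clavulanate BLA inhibitor control wells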
TLR9-MyD88 cf: confirmation of human TLR9-MyD88 binding inhibitors | shares compounds with TLR9-MyD88 inh | CHO TLR9/MyD88 BLA complementation, CCF4 FRET ratio | inhibition, % at 4.98 µM | 680 tested, 51% active | AID 540250;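 active means mean inhibition across three repeats above about 21% taken from the earlier screen, limit read from the data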;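 further: blue over green emission ratio reports constitutive TLR9 MyD88 association via BLA complementation; 0% = DMSO vehicle wells and 100% = clavulanate BLA inhibitor wells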
BLA nonselective: non-selective beta-lactamase inhibitors in TLR9-MyD88 counter-screen | shares compounds with TLR9-MyD88 inh | CHO-BLA cells, CCF4 FRET ratio, BLA reporter | inhibition, % at 4.98 µM | 680 tested, 7% active;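 active means mean inhibition above a 50% cutoff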;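 further: counterscreen of TLR9-MyD88 hits on CMV-driven BLA in CHO-K1 cells; 0% = DMSO alone and 100% = clavulanate blocking BLA; higher means less blue over green ratio so more BLA blockade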
TLR9 CHO tox: counter-screen for TLR9-MyD88 inhibitors: cytotoxicity in CHO cells; shares compounds with TLR9-MyD88 inh; inhibition, % at 4.98 µM; 680 tested, 39% active; luminescence; in the data active means inhibition above about 11%
The depositor's hits bear a star.

Screening c1ccc(-c2cnn3c(-c4ccccc4)c(-c4ccccc4)nc3n2)cc1 returned TMEM16A act inactive, NOD2 RIPK2 PPI 9, TLR4 MyD88 comp 13, TLR9-MyD88 inh 23*, TLR9-MyD88 cf 60*, BLA nonselective 58* and TLR9 CHO tox -3.
O=C(NCc1ccccc1)c1cc(C2CCCCN2C(=O)OCCF)on1 (centres undefined) was read as NOD2 RIPK2 PPI -2.
For CN(C)CC1CC/C(=C\c2ccc(O)cc2)C1=O (centres undefined) the results were TMEM16A act inactive, NOD2 RIPK2 PPI 65*, TLR9-MyD88 inh 28*, TLR9-MyD88 cf 24*, BLA nonselective 2 and TLR9 CHO tox 97*.
`CC[C@]12c3[nH]c4ccc(Cl)cc4c3CCN1C(=O)[C@@H](CC(=O)NCCCn1ccnc1)C[C@@H]2C(=O)N1CCN(C(=O)c2ccco2)CC1` gave GRK2 inh 0, NOD2 RIPK2 PPI -1 and TLR9-MyD88 inh -2.
For COc1cc(/C=C2\SC(=O)N(CCN)C2=O)ccc1OS(=O)(=O)c1cc(C)ccc1C the results were TMEM16A act inactive, NOD2 RIPK2 PPI 5, TLR4 MyD88 comp 4 and TLR9-MyD88 inh 2.
Screening COc1ccc(C(=O)c2sc3nc(-c4ccc(OC)cc4)ccc3c2N)cc1 returned TMEM16A act inactive, GRK2 inh 15, NOD2 RIPK2 PPI 4, ANO1 block inactive, TLR4 MyD88 comp -2, TLR9-MyD88 inh 21*, TLR9-MyD88 cf 45*, BLA nonselective 45 and TLR9 CHO tox 0.
CCN1CCN(Cc2c(O)ccc3c2O/C(=C\c2ccc(C)cc2)C3=O)CC1 was read as TMEM16A act inactive, GRK2 inh 0, NOD2 RIPK2 PPI 16, ANO1 block inactive, TLR4 MyD88 comp 10, TLR9-MyD88 inh 21*, TLR9-MyD88 cf 10, BLA nonselective 14 and TLR9 CHO tox 1.
Screening O=C(NCCCl)NNc1c(Cl)cc(Cl)cc1Cl returned TMEM16A act inactive, GRK2 inh 0, NOD2 RIPK2 PPI -1, ANO1 block inactive, TLR4 MyD88 comp -13, TLR9-MyD88 inh 22*, TLR9-MyD88 cf 2, BLA nonselective 0 and TLR9 CHO tox 3.
COc1ccc(C(=O)/C=C/c2ccc(O)cc2)c2c1CC(O)C(C)(C)O2 (centres undefined) was read as TMEM16A act inactive, GRK2 inh 0, NOD2 RIPK2 PPI 3, TLR9-MyD88 inh 23*, TLR9-MyD88 cf 6, BLA nonselective 5 and TLR9 CHO tox 5.
`CN(C1CCCCC1)S(=O)(=O)c1cccc(C(=O)Nc2ccccn2)c1` gave TMEM16A act inactive, GRK2 inh 2, NOD2 RIPK2 PPI -2, ANO1 block inactive and TLR9-MyD88 inh 1.
`O=C(NCc1cccc(Cl)c1)C1Cc2c(-c3ccccc3)ccnc2O1` (centres undefined) gave NOD2 RIPK2 PPI 1.
For COc1ccc(C(C)=O)cc1CN1C(=O)NC2(CCCCCCC2)C1=O the results were TMEM16A act inactive, GRK2 inh 0, NOD2 RIPK2 PPI -6, ANO1 block inactive, TLR4 MyD88 comp 1 and TLR9-MyD88 inh -16.
Screening COc1cccc(C2=CC(c3ccc(OC)c(OC)c3OC)n3nnnc3N2)c1 (centres undefined) returned TMEM16A act inactive, GRK2 inh 0, NOD2 RIPK2 PPI 15, ANO1 block inactive, TLR4 MyD88 comp 1, TLR9-MyD88 inh 22*, TLR9-MyD88 cf 3, BLA nonselective 4 and TLR9 CHO tox 3.

Source: PubChem (several laboratories)
